Reference: ChEMBL document CHEMBL3433997, “St. Jude Leishmania screening dataset” (2016)

Each compound was assayed against Solute carrier family 2, facilitated glucose transporter member 1 (Homo sapiens) (UniProt P11166) (assay: ST_JUDE_LEISH: Cytotoxicity at 2uM final concentration against transgenic Leishmania Mexicana promastigotes LmGLUT1 that are glucose transport deficient and complemented with the human glucose transporter GLUT1. Activity is measured by DNA content using SYBR green in vitro).
Assay type: functional

Sequence of Solute carrier family 2, facilitated glucose transporter member 1 (Homo sapiens) (P11166 whole entry): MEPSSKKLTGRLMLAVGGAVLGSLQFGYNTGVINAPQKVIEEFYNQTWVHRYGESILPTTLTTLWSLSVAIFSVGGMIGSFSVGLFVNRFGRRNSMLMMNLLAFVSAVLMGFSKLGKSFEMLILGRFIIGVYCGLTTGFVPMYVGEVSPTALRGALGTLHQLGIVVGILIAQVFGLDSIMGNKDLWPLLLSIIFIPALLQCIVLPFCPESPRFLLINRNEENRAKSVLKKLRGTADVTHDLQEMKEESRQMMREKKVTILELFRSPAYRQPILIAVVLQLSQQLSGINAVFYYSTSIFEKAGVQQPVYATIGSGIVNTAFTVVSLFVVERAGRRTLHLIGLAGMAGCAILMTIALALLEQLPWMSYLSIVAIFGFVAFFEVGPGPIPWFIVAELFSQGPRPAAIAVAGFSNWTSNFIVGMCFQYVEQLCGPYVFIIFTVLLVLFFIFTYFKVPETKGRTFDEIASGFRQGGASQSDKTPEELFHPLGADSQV

| SMILES | inhibition [%] |
| --- | --- |
| COc1ccc(CN2CCCC(OC(c3ccc(F)cc3)c3ccc(F)cc3)C2)c(O)c1 (stereo unspecified) | 9.08 |
| CCNc1cc(C(=O)N[C@@H](Cc2ccc(F)c(F)c2)[C@H](O)CNCc2cccc(OC)c2)cc(N2CCCCS2(=O)=O)c1 | -0.26 |
| O=C(Nc1cccc(-c2ccc(CN3CCNCC3)cc2)c1)c1cccc(Cl)c1 | -0.47 |
| CC(C)CNC(=O)c1ccnc(-c2ccc(CNCCCc3ccccc3)cc2)c1 | 2.32 |
| COc1ccc(CNCc2ccc(F)cc2)cc1-c1ccc(S(=O)(=O)NCCN2CCCC2)cc1 | 7.44 |
| Cc1cccc2nc(C3CCN(CC4CCN(C(=O)/C=C/c5ccc(Cl)c(Cl)c5)CC4)CC3)[nH]c12 | 10.9 |
| COc1ccc(-c2ccc(NC(=O)c3ccccc3)cc2)cc1CN1CCCN(C)CC1 | 1.09 |
| O=C(Nc1ccc2nc3n(c(=O)c2c1)CCCCC3)C(=O)N1CCN(c2ccc(F)cc2)CC1 | 7.33 |
| Cc1cc(C(=O)Nc2nc(-c3ccccn3)nc3ccsc23)no1 | 75.8 |
| O=[N+]([O-])c1cccc(C=NNc2nc(=Nc3ccccc3)[nH]c(=Nc3ccccc3)[nH]2)c1 | 4.34 |
| Cc1cc(NCCC(=O)NCc2cccc(F)c2)nc(Nc2ccccc2)n1 | 8.44 |
| NS(=O)(=O)c1cccc(Br)c1 | 2.38 |
| COc1cccc(CC(=O)N2CCC(n3c(C)nc4ccc(C)cc43)CC2)c1 | 1.58 |
| Clc1ccc2c(NCCNc3ccnc4cc(Cl)ccc34)ccnc2c1 | -0.52 |
| c1ccc2[nH]c(-c3ccc(-c4ccc(CN5CCN(c6ccncc6)CC5)cc4)s3)nc2c1 | 6.21 |
| Cn1nc(C(F)(F)F)c(-c2ccc(Br)cc2)c1NC(=O)Nc1ccc(F)cc1F | 1.12 |
